Experimental data published in PubChem BioAssay AID504333 (National Center for Advancing Translational Sciences (NCATS), 2011).
About 16,000 (4.4%) of roughly 360,000 compounds were called active. About 9% were inconclusive and are not listed. The full list was thinned out, with actives kept by preference. Unmarked numbers belong to inactive results. Calls follow the shape of the dose curve; as a rule, active = well fitted inhibition curve with a large enough effect; inconclusive = small, poorly fitted or top-dose-only effect; inactive = no such curve, though single readings can be large or run the other way.

Target: Bromodomain adjacent to zinc finger domain protein 2B (Homo sapiens) (UniProt Q9UIF8)
Assay: qHTS Assay for Inhibitors of BAZ2B; also: nearly all actives have a fitted effect of over 60% in size
Conditions: AlphaScreen BAZ2B-H3K14Ac peptide displacement; series mostly up to 114 µM; activity change, negative = inhibition: at the top concentration
Summary of the method: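 Multi-concentration screen (max 110 uM) measuring displacement of acetylated histone H3 peptide from BAZ2B by AlphaScreen, using 50 nM protein, 50 nM peptide and 10 ug/mL streptavidin donor plus Ni-chelate acceptor beads.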
% is scaled to controls: 0 for no effect and ±100 for the full control effect; potency is read from the fitted curve at half-maximal effect.

Bromodomain adjacent to zinc finger domain protein 2B (Homo sapiens), sequence (Q9UIF8 whole entry, looked up, the tested form may be a part): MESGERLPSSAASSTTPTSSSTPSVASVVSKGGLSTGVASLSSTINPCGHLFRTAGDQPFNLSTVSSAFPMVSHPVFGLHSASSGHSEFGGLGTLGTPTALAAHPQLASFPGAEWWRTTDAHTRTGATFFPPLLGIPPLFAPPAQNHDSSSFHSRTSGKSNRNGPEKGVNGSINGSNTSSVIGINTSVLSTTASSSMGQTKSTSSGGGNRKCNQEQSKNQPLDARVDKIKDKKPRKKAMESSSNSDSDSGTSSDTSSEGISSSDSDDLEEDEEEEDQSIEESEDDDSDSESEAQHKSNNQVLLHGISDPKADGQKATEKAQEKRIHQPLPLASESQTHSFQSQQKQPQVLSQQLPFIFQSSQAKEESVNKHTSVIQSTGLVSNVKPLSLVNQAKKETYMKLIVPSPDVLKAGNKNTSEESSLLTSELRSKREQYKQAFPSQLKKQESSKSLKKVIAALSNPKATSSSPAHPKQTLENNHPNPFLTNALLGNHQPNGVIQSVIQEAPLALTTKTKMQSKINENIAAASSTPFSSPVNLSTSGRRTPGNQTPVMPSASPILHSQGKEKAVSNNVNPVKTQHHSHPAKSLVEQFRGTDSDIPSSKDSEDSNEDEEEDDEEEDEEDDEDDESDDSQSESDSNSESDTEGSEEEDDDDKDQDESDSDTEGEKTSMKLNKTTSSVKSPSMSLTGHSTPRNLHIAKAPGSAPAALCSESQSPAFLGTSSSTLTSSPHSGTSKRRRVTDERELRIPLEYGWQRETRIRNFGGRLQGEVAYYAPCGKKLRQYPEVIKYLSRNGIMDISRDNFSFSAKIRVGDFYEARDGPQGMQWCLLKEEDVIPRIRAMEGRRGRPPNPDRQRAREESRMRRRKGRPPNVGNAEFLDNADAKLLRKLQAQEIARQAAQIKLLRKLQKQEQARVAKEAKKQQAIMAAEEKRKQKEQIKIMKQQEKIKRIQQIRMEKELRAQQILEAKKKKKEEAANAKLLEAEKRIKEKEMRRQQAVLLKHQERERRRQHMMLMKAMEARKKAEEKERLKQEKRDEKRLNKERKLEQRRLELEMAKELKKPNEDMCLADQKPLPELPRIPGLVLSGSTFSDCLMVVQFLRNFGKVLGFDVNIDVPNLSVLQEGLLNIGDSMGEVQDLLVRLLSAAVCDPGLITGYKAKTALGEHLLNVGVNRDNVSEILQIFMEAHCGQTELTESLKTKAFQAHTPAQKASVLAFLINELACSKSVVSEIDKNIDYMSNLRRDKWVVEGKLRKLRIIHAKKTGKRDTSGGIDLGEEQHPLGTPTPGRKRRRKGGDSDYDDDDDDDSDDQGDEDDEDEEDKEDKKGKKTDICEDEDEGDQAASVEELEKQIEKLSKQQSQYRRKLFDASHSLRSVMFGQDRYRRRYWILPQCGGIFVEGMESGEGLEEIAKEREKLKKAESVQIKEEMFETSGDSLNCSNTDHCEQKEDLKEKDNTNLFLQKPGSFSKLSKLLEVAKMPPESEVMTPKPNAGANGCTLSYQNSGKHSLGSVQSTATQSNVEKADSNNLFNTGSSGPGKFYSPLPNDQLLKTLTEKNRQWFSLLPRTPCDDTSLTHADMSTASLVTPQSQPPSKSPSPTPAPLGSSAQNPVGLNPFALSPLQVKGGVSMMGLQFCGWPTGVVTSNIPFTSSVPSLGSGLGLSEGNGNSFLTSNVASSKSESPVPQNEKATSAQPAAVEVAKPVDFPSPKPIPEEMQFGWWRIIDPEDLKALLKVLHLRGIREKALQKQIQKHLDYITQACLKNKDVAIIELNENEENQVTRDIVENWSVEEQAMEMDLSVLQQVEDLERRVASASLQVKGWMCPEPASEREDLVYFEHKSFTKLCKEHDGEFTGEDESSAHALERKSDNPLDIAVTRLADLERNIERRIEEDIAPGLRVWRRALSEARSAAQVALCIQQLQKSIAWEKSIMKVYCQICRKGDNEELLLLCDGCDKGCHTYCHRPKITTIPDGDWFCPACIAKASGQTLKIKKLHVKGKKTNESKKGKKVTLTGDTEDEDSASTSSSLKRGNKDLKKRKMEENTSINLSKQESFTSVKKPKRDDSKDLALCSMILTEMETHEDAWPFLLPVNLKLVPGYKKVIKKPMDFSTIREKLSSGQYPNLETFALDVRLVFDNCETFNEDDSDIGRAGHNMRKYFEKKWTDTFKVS

| Compound | activity change, negative = inhibition | Potency |
| --- | --- | --- |
| CC(=O)c1ccc(N2CCN(C(=O)CCc3ccccc3)CC2)cc1 | 8.19% [at 0.457 µM] |  |
| COc1cccc(CNCCSc2nnnn2C)c1OCc1ccccc1Cl | -22% |  |
| Cc1ccc(C(=O)NCCSc2c(C)[nH]c3ccccc23)cc1C | -34.8% |  |
| CCn1c(C)c(C)c2cc(C(=O)NCCc3cc(OC)ccc3OC)ccc21 |  | 31.6 µM (active) |
| COc1ccc(CCNC(=O)c2ccc(CSCc3ccc(C)cc3)o2)cc1OC | -31.1% |  |
| CCc1ccccc1NC(=O)N1CCN(C(=O)c2nsc3ccccc23)CC1 | 9.41% |  |
| S=c1[nH]nc(-c2cccs2)n1/N=C/c1cccs1 | -19.5% |  |
| COc1cccc(C(=O)Nc2ccc3nc4n(c(=O)c3c2)CCCCC4)c1 | -12.9% |  |
| COc1cc(OC)cc(C(=O)NCCSCc2ccco2)c1 | 1.54% |  |
| C=C1c2c(Cl)ccc(O)c2C(O)=C2C(=O)[C@]3(O)C(O)=C(C(N)=O)C(=O)[C@@H](N(C)C)[C@@H]3[C@@H](O)C12 (some centres not stated) |  | 2.82 µM (active) |
| CCOc1ccc(N(Cc2ccccc2)C(=O)c2nc(S(C)(=O)=O)ncc2Cl)cc1 | -21.6% |  |
| CCOC(=O)C1=C(C)NC(SC)=NC1c1ccccc1 (configuration not stated) | 2.29% |  |
| Cc1ccc(S(=O)(=O)c2nc(NCCCn3ccnc3)sc2Cl)cc1 | -51.5% |  |
| CCOc1ccccc1N(C)C(=O)c1cc2c(s1)-c1ccccc1OC2 | 22% |  |
| Cc1cccc(OCCSc2nc3ccc(NC(=O)COc4ccccc4C)cc3s2)c1 | -0.749% |  |
| O=C(COC(=O)c1ccccc1F)Nc1cc(S(=O)(=O)N2CCOCC2)ccc1N1CCCC1 | -2.68% |  |
| COc1ccc(NC(=O)CSc2nc(C)cs2)cc1 | 2.05% |  |
| COc1ccc(Cn2c(C(=O)O)c(CNCc3cccc(OC)c3)c3ccc(C)cc32)cc1 | -35.5% |  |
| COc1ccc(-c2nc(Cn3c(=O)cc(C)c4c(C)nn(-c5ccccc5)c43)c(C)o2)cc1OC | 15.4% |  |
| CCN(c1ccc(NC(=O)COC(=O)CCc2nc3ccccc3n2-c2ccccc2)cc1)C(C)C |  | 25.1 µM (active) |
| COc1ccc(NC(=O)Nc2cccc(-c3noc(C)n3)c2)cc1 | 2.5% |  |

| Compound | activity change, negative = inhibition | Potency |
| --- | --- | --- |
| O=C(CN1C(=O)CCC1=O)Nc1ccc(S(=O)(=O)N2CCOCC2)cc1 | -5.81% |  |
| COc1ccc(Cc2nc3ccc(C(=O)NCc4ccccc4C)cc3o2)cc1 | 0.109% |  |
| O=C(NCCSc1ccccc1)c1ccco1 | 46.4% |  |
| Cc1cc(/C=C2/NC(=O)NC2=O)c(C)n1-c1cccnc1 | -9.46% |  |
| COc1cc([N+](=O)[O-])ccc1NC(=S)N1CCN(c2ccccn2)CC1 | -30% |  |
| Cc1ccc(-c2cn3c(n2)sc2cc(C(=O)NCc4cccs4)ccc23)c(C)c1 | 55.2% |  |
| COC(=O)Cc1ccc(NC(=S)NCc2ccco2)cc1 | -33% |  |
| Cc1ccccc1Nc1nnc(SCC(=O)c2cc3ccccc3o2)s1 | -11.7% |  |
| O=C(CSc1nc2ccccc2c(=O)[nH]1)Nc1nc(-c2ccc(Br)cc2)cs1 |  | 79.4 µM (active) |
| Cc1ccc(N=C2NC(=O)/C(=C/C=C/c3ccco3)S2)cc1C |  | 44.7 µM (active) |
| COc1cccc(/C=C2\SC(=N)N(c3ccc(F)cc3)C2=O)c1 | -26.3% |  |
| O=C(CNS(=O)(=O)c1cccs1)N1CCN(c2ccccc2Cl)CC1 | 0.355% |  |
| CC(C)(C)OC(=O)N1CCC(NC(=O)c2[nH]cnc2C(=O)N[C@@H](Cc2ccccc2)C(=O)OCc2ccccc2)CC1 | -15.2% |  |
| Cc1cccn2c(=O)c(C=O)c(Nc3ccc(S(N)(=O)=O)cc3)nc12 | 6.46% |  |
| Cc1[nH]c2ccccc2c1C(c1ccccc1)c1cccs1 (configuration not stated) | 1.62% |  |
| Cc1cc(OCC(=O)NC2CCN(C)CC2)ccc1[N+](=O)[O-] | -3.49% |  |
| CCOc1ccc(NCCC(=O)c2ccc3c(c2)OCO3)cc1 |  | 39.8 µM (active) |
| COc1ccc2c(c1OC)C(=O)c1ccccc1C2=O | -5.29% |  |
| CNC(=O)c1cc2c(ccc3ccccc32)oc1=N | 4.85% |  |
| CCOC(=O)c1[nH]cnc1C(=O)NC1CCCCC1 |  | 50.1 µM (active) |
| Cc1ccccc1-n1c(SCC(=O)Nc2cccc3ccccc23)nc(O)cc1=O | -38.7% |  |

| Compound | activity change, negative = inhibition | Potency |
| --- | --- | --- |
| O=C1OC(c2ccc(Cl)cc2)=N/C1=C\c1cccnc1 | 2.81% [at 57.1 µM] |  |
| COCCCn1c(Cc2csc(Nc3cccc(Cl)c3)n2)nnc1SCC(=O)OC1CCCCC1 |  | 39.8 µM (active) |
| COc1ccc(NC(=O)[C@H](NC(=O)[C@@H]2Cc3ccccc3CN2)c2ccccc2)cc1 | -11.2% |  |
| Cc1ccc(C(=O)NNc2ncnc3ccccc23)cc1 |  | 56.2 µM (active) |
| CCOC(=O)N1CCC(NC(=O)c2cnn(-c3cccc(C)c3)c2C2CCN(C(=O)OC(C)(C)C)CC2)CC1 | 8.59% [at 57.1 µM] |  |
| CCOc1ccc(CNC(=O)CCc2c(C)nn(-c3ccc(N4CCCCC4)nn3)c2C)cc1 | -15.5% |  |
| CCc1nnc(NC(=O)c2nc3nccc(C)n3n2)s1 |  | 70.8 µM (active) |
| COc1ccc(Cn2ccnc2SCC(=O)NCc2ccco2)cc1 | -14.3% |  |
| Clc1ccc(Nc2nc(-c3cccs3)cs2)nc1 | -33.2% |  |
| COc1ccc(Cl)cc1NC(=O)CN(C)Cc1ccc(OC)c(OC)c1 |  | 20 µM (active) |
| Cc1cc([N+](=O)[O-])ccc1NC1CCCC1 | -0.979% |  |
| COc1ccc(N(Cc2ccc(N(C)C)cc2)C(=O)c2ccc(S(C)(=O)=O)cc2)cc1 |  | 39.8 µM (active) |
| Cc1cc(C)cc(NC(=O)CSc2nc3nccnc3c(=O)n2CCc2c[nH]c3ccccc23)c1 | -12.2% |  |
| COc1ccc(OC)c(NC(=O)CSC2=Nc3ccccc3C3=NC(CC(=O)NCc4ccc(F)cc4)C(=O)N23)c1 (configuration not stated) | -32.1% |  |
| Cc1ccc(-c2noc(CSc3nnc(-c4ccc(Cl)cc4)n3C)n2)cc1 | -2.06% |  |
| COc1ccc2c(c1OC)C(=O)N(c1ccc(O)cc1)C2 | -18.2% |  |
| CCOc1ccc(C(=O)Nc2ccc3nc4c(c(Nc5ccccc5OC)c3c2)CCCC4)cc1 |  | 17.8 µM (active) |
| Cc1cc(C(=O)CSc2nc(N)cc(=O)[nH]2)c(C)n1Cc1ccco1 | -38% |  |
| COc1ccc2ccccc2c1CNc1nnnn1C | -10.5% |  |
| CC1CCN(S(=O)(=O)c2ccc3c(c2)N(CC(=O)NCc2ccccc2Cl)C(=O)CO3)CC1 | -6.03% |  |
